HT1080 IDH1KD tx: qHTS for induction of synthetic lethality in tumor cells producing 2HG: qHTS for the HT-1080-IDH1KD cell line; HT-1080 IDH1 knockdown viability, ATP luminescence, 48 h; Potency, µM (titrated, usually from 46.1 µM), for the others: at the highest dose activity, negative = toxicity, hits mostly cytotoxic; 360,000 tested, 2% active; AID 686971, 2013;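 also: 0% = DMSO wells and -100% = cell-free medium wells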
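In this qHTS, HT-1080 cells depleted of IDH1 are exposed for 48 h at 37 °C to compound titrations. Toxicity is scored from CellTiter-Glo luminescence, with DMSO as full viability and medium alone as none.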
KB-3-1 tox: qHTS assay for MDR1-selective chemotherapeutics: Primary screen using the parental adenocarcinoma cell KB-3-1 | 400,000 tested, 1.4% active | Potency, µM (top dose mostly 46.1 µM), most hits filed as cytotoxic | AID 1347075, 2019 | KB-3-1 viability, CellTiter-Glo ATP luminescence, 72 h; also: % is scaled to controls: 0 for no effect and ±100 for the full control effect; nearly all actives have a fitted effect of over 60% in size
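Using CellTiter-Glo luminescence, growth of non-resistant KB-3-1 adenocarcinoma cells is assessed 72 h after pin-tool compound addition at 37 °C. Normalized responses across the concentration series yield fitted curves.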
KB-V1 MDR tox: qHTS assay for MDR1-selective chemotherapeutics: Primary screen using the drug-selected MDR subline cells KB-V1; KB-V1 MDR cells viability, CellTiter-Glo, 72 h; Potency, µM (highest dose often 46.1 µM), hits mostly cytotoxic; 400,000 tested, 3.4% active; AID 1347076, 2019; also: % is scaled to controls: 0 for no effect and ±100 for the full control effect; nearly all actives have a fitted effect of over 60% in size
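Cytotoxicity via CellTiter-Glo luminescence after 72 h compound exposure at 37 degrees C. Cells: drug-selected KB-V1 line, DMEM phenol-red free plus 10% FBS. Compounds tested at multiple concentrations; normalized data fitted to concentration-effect curves.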
ATXN2 expr inh: Primary qHTS for Inhibitors of ATXN expression. HEK-293 ATXN2-luciferase reporter, luminescence, 24 h. Potency, µM (highest dose often 57 µM), inactives show top-dose activity change, negative = inhibition, actives largely listed as inhibitors. 360,000 tested, 0.72% active. AID 1745845, 2022; also: % is scaled to controls: 0 for no effect and ±100 for the full control effect; nearly all actives have a fitted effect of over 55% in size
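qHTS (up to 57 uM final) was run with 24 h compound exposure of reporter cells at 37 °C. Each well was multiplexed: SteadyGlo luminescence measured ATXN2-luciferase expression after a fluorogenic Gly-Phe-AFC viability readout (25 uM final).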
HT1080-NT tox: qHTS for induction of synthetic lethality in tumor cells producing 2HG: qHTS for the HT-1080-NT fibrosarcoma cell line; 360,000 tested, 1.6% active; Potency, µM (highest dose often 46.1 µM), for inactives: top-dose activity, negative = less viability, actives largely listed as cytotoxic; HT-1080-NT fibrosarcoma viability, CellTiter-Glo ATP luminescence, 48 h; AID 686970, 2013;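 also: NT is the 2HG producing partner of a matched IDH1 knockdown line; 0% = DMSO-treated cells and -100% = media-only wells without cells; nearly all actives have a fitted effect of over 55% in size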
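Compounds were tested in concentration-response format on HT-1080-NT cells for 48 hours at 37 degrees C. Cell viability came from CellTiter-Glo luminescence; curves were classified by r2, response magnitude and activity.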
ATXN viability: Viability Counterscreen for Primary qHTS for Inhibitors of ATXN expression; S2 cells (HEK-293 line with an ATXN2-luciferase reporter) viability, CellTiter-Fluor protease fluorescence, 24 h; Potency, µM (series often up to 56.7 µM), most hits filed as cytotoxic; 400,000 tested, 0.49% active; also: nearly all actives have a fitted effect of over 40% in size
* = called active by the depositor; i = inactive; u = inconclusive; x = no result shown; [ ] = dose if it differs, or a comment. Sampled rows, rich in hits. Any-hit rate of the full collection: about 6.2%. Calls follow the shape of the dose curve; as a rule, active = well fitted curve in the direction sought with a large enough effect; inconclusive = small, poorly fitted or top-dose-only effect, or another doubt; inactive = no such curve, though single readings can be large; an effect the other way counts as inactive or inconclusive. Potency is read from the fitted curve at half-maximal effect.

SMILES	HT1080 IDH1KD tx	KB-3-1 tox	KB-V1 MDR tox	ATXN2 expr inh	HT1080-NT tox	ATXN viability
Cc1cccc2cc(CN(Cc3ccco3)C(=O)Nc3cccc(C#N)c3)c(Cl)nc12	11µM*	i	12µM*	-4%	u	i
Cc1ccc(C(=O)NCc2ccccc2)cc1Br	-2%	i	18µM*	23%	0%	i
COC(=O)c1c(C)[nH]c(C(=O)CN2C(=O)C3CC=CCC3C2=O)c1C (stereo unspecified)	-6%	i	21µM*	27%	-3%	i
Cc1nn2cnc3sc4c(c3c2nc1=O)CCCC4	12%	i	i	4%	14%	i
Cc1cc(C)c(CN2C(=O)c3ccccc3S(=O)(=O)c3ccc(C(=O)OCC4CCCO4)cc32)c(C)c1 (stereo unspecified)	x	i	i	-9%	x	u
Cc1ccccc1CS(=O)(=O)c1nnc([C@H](CC(C)C)NC(=O)OC(C)(C)C)o1	4µM*	u	i	u	11µM*	u
Cc1ccc(Cn2ccsc2=NC(=O)CCl)cc1	12µM*	21µM*	u	u	1µM*	0.79µM*
COc1ccc(CCC(=O)N2CCN(S(=O)(=O)c3ccc(OC(F)(F)F)cc3)CC2)cc1	8%	i	16µM*	0%	0%	i
Cc1cccc(N2CCN(Cc3ccoc3)CC2)c1C	u	i	i	0%	8%	i
CCC(C)n1c(=O)c(C(=O)Nc2ccccc2S(N)(=O)=O)c(O)c2ccccc21 (stereo unspecified)	u	16µM*	u	u	u	u
Cc1c(Cl)cccc1NC(=O)Nc1c[nH]c(=O)[nH]c1=O	x	i	i	7%	x	i
c1ccc(-c2nnc(CN3CCN(c4ccccn4)CC3)o2)cc1	x	i	i	13%	x	i
O=S(=O)(c1ccccc1)N1CCC(O)(CSc2ccccc2)CC1	-24%	i	i	-27%	23µM*	i
CC(C)c1ccc(N2C=Nc3ccc(C(C)C)cc3C2)cc1	23µM*	u	i	-21%	u	u
CC(C)(CNC(=O)c1ccc([N+](=O)[O-])c(Cl)c1)CNC(=O)c1ccc([N+](=O)[O-])c(Cl)c1	u	u	u	u	21µM*	u
CCCN(CC(=O)Nc1ccccc1OC)C(=O)c1ccc2[nH]c3c(c2c1)CC(C)CC3 (stereo unspecified)	-21%	u	16µM*	u	-2%	u
Cc1ccnc2c(Cl)cccc12	x	i	i	x	x	x
CCc1ccc2c(c1)[C@H]1OCC[C@H]1[C@@H](c1cccs1)N2	3.7µM*	13µM*	u	-1%	4.1µM*	i
CCN1C(=C2C(=O)c3ccccc3C2=O)C=Cc2ccccc21	8%	u	1.8µM*	21%	8%	u
CC(C)CCNC(=O)c1cc(-c2ccco2)nc2ccccc12	-2%	i	9.2µM*	-1%	0%	i
Cc1ccc([N+](=O)[O-])c(OCCN2C(=O)NC(C)(C)C2=O)c1	3%	i	i	x	1%	i
Cc1cc(Cl)n2c(nc3ccccc32)c1C#N	7.3µM*	i	u	u	9.2µM*	x
Nc1nc(NCC2CCCO2)nc(Nc2ccccc2)c1[N+](=O)[O-] (stereo unspecified)	-8%	i	10µM*	-11%	1%	i
Cc1ccc(-c2nc(NCCN3CCOCC3)c3ccccc3n2)cc1	u	i	i	-22%	u	u
